In the library only some 4.6% were active in any assay of this set; here they are far more common.
Peg3 promoter – inhibitors of Peg3 promoter; HeLa PEG-Prom luciferase reporter, luminescence, overnight; inhibition, % at 20 µM; 360,000 compounds, 1.7% hits;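 active = inhibition of at least 50% at 20 µM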
CF NFkB block – inhibitors of cystic fibrosis induced NF-kB; 360,000 compounds, 0.86% hits; AID 588850; KKLEB NF-kB-GFP reporter, PAF-induced, GFP fluorescence overnight; inhibition, % at 5 µM;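 active = at least 50% inhibition at 5 µM, scaled per plate between neutral and stimulator controls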;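 note: PAF is a Pseudomonas aeruginosa culture filtrate used as stimulus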
HIF-2a block – HIF-2a inhibition; 360,000 compounds, 0.72% hits; 786-0 RCC cells HIF-2a reporter, luciferase luminescence, overnight; inhibition, % at 18.8 µM; AID 624352;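 active = inhibition of the luminescence signal of 40% or more relative to plate controls, in a single-dose primary screen at 18.75 µM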
Mdm2-MdmX inh – human Mdm2/MdmX binding inhibition | O15151+Q00987 | SaOS-2 split-luciferase Mdm2/MdmX complementation, luminescence | inhibition, % at 8 µM | 330,000 compounds, 3% hits | AID 485346;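 active = inhibition of at least 50% at 8 µM in the primary screen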
KKLEB tox – CF airway cell cytotoxicity counter-screen; activity change (cytotoxicity), % at 5 µM; AID 602141; 360,000 compounds, 0.36% hits; KKLEB CF airway cells viability, ATPlite luminescence, overnight; stronger effect = lower value; cells stimulated with P. aeruginosa culture filtrate;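 active = corrected activity change at or below -50% at 5 µM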
ABHD5 PLIN5 PPI – blocks binding of human ABHD5 to perilipin-5. Q00G26+Q8WTS1. Split G. princeps luciferase complementation, luminescence, 4 h. inhibition, % at 4 µM. 360,000 compounds, 0.78% hits;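 active = inhibition above the mean inhibition across every tested compound plus 3 SD, cut at about 22% in these data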
Mdm2 MdmX conf – confirmation of human Mdm2/MdmX interaction inhibitors; 10,000 compounds, 55% hits; inhibition, % at 8 µM; shares compounds with Mdm2-MdmX inh; AID 489028; Mdm2-MdmX binding, luminescent assay; in the data active = inhibition above about 40%
Full FLuc ctr – counter-screen for Mdm2/MdmX inhibitors: full-length luciferase. shares compounds with Mdm2-MdmX inh. SaOS-2 full-length luciferase counterscreen, luminescence. inhibition, % at 8 µM. 6,200 compounds, 77% hits;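 active = mean inhibition at 8 µM reaching about 37%, which flags the compound as non-specific, limit read from the data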;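 note: p53-null SaOS-2 cells with luciferase driven by a doxycycline-inducible promoter; compound on cells about two nights before reading with doxycycline added after day one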
Each line names hits and unclear results; the compound was inactive in the other large screens (follow-up assays come after a bar, where shown).

CCCC[C@@H](CNC)NC[C@H](NCCCCC1CCCCC1)C(C)C	Peg3 promoter 104, Mdm2-MdmX inh 98 | Mdm2 MdmX conf 43 | Full FLuc ctr 65
Clc1ccc(-c2ccc(CNCc3ccccn3)o2)cc1	none
O=[N+]([O-])c1ccc2nc(-[n+]3c(-c4ccccc4)cc(-c4ccccc4)cc3-c3ccccc3)[nH]c2c1	Mdm2-MdmX inh 81 | Mdm2 MdmX conf 62 | Full FLuc ctr 57
O=C(CCCN1C(=O)/C(=C/c2cccs2)SC1=S)NNC(=O)c1cccnc1	none
CCc1ccc(NC(=O)C(=O)NCC2CCCN2S(=O)(=O)c2ccccc2)cc1 (configuration not stated)	none
O=C(CCCN1C(=O)/C(=C/c2ccccc2)SC1=S)Nc1ccccc1O	Mdm2-MdmX inh 95 | Mdm2 MdmX conf 88 | Full FLuc ctr inactive
COc1c(OC)c(O)c2c(=O)c(O)c(-c3ccccc3)oc2c1OC	Mdm2-MdmX inh 81 | Mdm2 MdmX conf inactive
Cc1cccc(OCCNC(=O)c2ccc(Oc3ccc(C(F)(F)F)cc3[N+](=O)[O-])cc2)c1	Mdm2-MdmX inh 50 | Mdm2 MdmX conf inactive
COc1ccc(N2CCN(S(=O)(=O)c3ccc(-c4cc(C)no4)s3)CC2)cc1	none
Cc1ccc(C(=O)N2CCN(c3ccc(NC(=S)NC(=O)c4cccs4)cc3)CC2)cc1	none
COC(=O)c1ccc(C(NC(=O)OCc2ccccc2)/C(F)=C/[C@@H](C)C(=O)NCc2ccc(OC)c(OC)c2)cc1 (some centres not stated)	Mdm2-MdmX inh 89 | Mdm2 MdmX conf inactive
COc1ccc(C(=O)O/N=C(\N)Cc2ccc([N+](=O)[O-])cc2)c(OC)c1	Mdm2-MdmX inh 86.4 | Mdm2 MdmX conf 67.8 | Full FLuc ctr 90.3
Cc1ccc(Cl)cc1N1CCN(C(=O)c2noc(C)c2[N+](=O)[O-])CC1	Mdm2-MdmX inh 75 | Mdm2 MdmX conf 76 | Full FLuc ctr 60
CCNS(=O)(=O)c1ccc(Br)c(C(=O)OC(C)C(=O)NCC2CCCCC2)c1 (configuration not stated)	none
COc1ccc(Nc2nc(N)c(C(=O)c3ccc(F)cc3)s2)cc1	Mdm2-MdmX inh 51 | Mdm2 MdmX conf 52 | Full FLuc ctr 81
Cc1cc(/C=C2/NC(=O)NC2=O)c(C)n1-c1ccc(N2CCOCC2)cc1	none
C[C@H]1COc2cc(N3CCC[C@@H]3CO)ccc2S(=O)(=O)N1	none (no result: Peg3 promoter, CF NFkB block, Mdm2-MdmX inh, KKLEB tox)
Cc1ccc(C)c(N2CCN(C(=O)c3ccc(Cn4c(=O)[nH]c5ccccc5c4=O)cc3)CC2)c1	Mdm2-MdmX inh 91 | Mdm2 MdmX conf 52 | Full FLuc ctr 47
COC(=O)c1cc(NC(=O)COC(=O)CN2C(=O)C3CC=CCC3C2=O)cc(C(=O)OC)c1 (configuration not stated)	none
COc1ccccc1OCCSc1nc2ccccc2n1CC(O)CO (configuration not stated)	none
Cc1cc(Nc2cc(Cl)nc(Sc3ccc(NC(=O)C4CC4)cc3)n2)n[nH]1	Mdm2-MdmX inh 69.2 | Mdm2 MdmX conf 51.2 | Full FLuc ctr 52.5
CCC1CCc2sc(C(=O)NCC(c3ccccc3OC)N3CCCC3)cc2C1 (configuration not stated)	Mdm2-MdmX inh 75 | Mdm2 MdmX conf inactive
CC(=O)c1ccc(OCC(=O)OCC(=O)Nc2sccc2C(N)=O)cc1	none
Cc1cccc(NC(=O)/C(C#N)=C/c2cn(CC(=O)NCc3ccco3)c3ccccc23)c1C	Mdm2-MdmX inh 90 | Mdm2 MdmX conf 49 | Full FLuc ctr 65
COC(=O)c1cccc(C23CC4(C2)[C@H](CN(Cc2ccc(C(F)(F)F)cc2)[C@@H]4c2ccccc2)C3c2ccc(C(F)(F)F)cc2)c1 (some centres not stated)	Mdm2-MdmX inh 73 (no result: Peg3 promoter, CF NFkB block, HIF-2a block, KKLEB tox, ABHD5 PLIN5 PPI) | Mdm2 MdmX conf 59 | Full FLuc ctr inactive
COc1ccc(C(C)=O)cc1COC(=O)C1CC(=O)N(Cc2ccccc2)C1 (configuration not stated)	none
CCOC(=O)c1cc(-c2ccco2)nn1-c1ccc(C)cc1	none
CCOc1cc(OCC)cc(C(=O)N2CCC[C@H]2C(=O)N2CCC[C@H]2C(=O)NCc2cccc(OC)c2)c1	none (no result: Peg3 promoter, CF NFkB block, Mdm2-MdmX inh, KKLEB tox)
Cc1ccc(-n2c(C)cc(/C=c3/sc4nc5ccccc5n4c3=O)c2C)cc1	Mdm2-MdmX inh 82 (no result: Peg3 promoter, CF NFkB block, HIF-2a block, KKLEB tox, ABHD5 PLIN5 PPI) | Mdm2 MdmX conf 61 | Full FLuc ctr inactive
Clc1ccc(Cn2ncc3c(NCc4ccco4)ncnc32)c(Cl)c1	Mdm2-MdmX inh 74 (no result: Peg3 promoter, CF NFkB block, HIF-2a block, KKLEB tox, ABHD5 PLIN5 PPI) | Mdm2 MdmX conf 66 | Full FLuc ctr inactive
O=C(O)c1ccc2c(=O)n3cc(C(=O)c4ccccc4O)cc(Cl)c3nc2c1	none
Cc1ccc(-n2nnnc2SCC(=O)Nc2nc(-c3ccc(F)cc3)cs2)cc1C	Mdm2-MdmX inh 65 | Mdm2 MdmX conf inactive | Full FLuc ctr 47
COc1cc(OC)cc(C2=Cc3ccccc3C(CC(C)=O)N2c2ccc(C#CC3(N)CCCCC3)cc2)c1 (configuration not stated)	none (no result: Peg3 promoter, CF NFkB block, Mdm2-MdmX inh, KKLEB tox)
COc1ccc(/C=C(\C#N)C(=O)N2CCOCC2)cc1Br	none
O=C(CCCN1C(=O)/C(=C\c2ccco2)SC1=S)Nc1ccc2ccccc2c1	Mdm2-MdmX inh 60 | Mdm2 MdmX conf inactive | Full FLuc ctr 98
CCN1CCN(C(=O)NCc2ccccc2)CC1	none
COc1ccccc1C(=O)Nc1cc(-c2ccc(C)cc2)no1	none
Cc1cc(/C=C(\C#N)C(=O)N2CCOCC2)c(C)n1C1CCCC1	Mdm2-MdmX inh 64 | Mdm2 MdmX conf 68 | Full FLuc ctr 158
Cc1ccc(NS(=O)(=O)c2cc([N+](=O)[O-])ccc2NNC(=S)Nc2cccc(Cl)c2)c(C)c1	none (no result: Mdm2-MdmX inh)
CC(=O)N(c1ccccc1C)C1CCCC1	none
c1ccc(C[C@H]2CNCCN2CCc2cccc3ccccc23)cc1	none
Cc1ccc(NC=C(S(=O)(=O)c2ccccc2)S(=O)(=O)c2ccccc2)c(C)c1	none
CC1(C)N=C(c2ccccc2)C(c2ccccc2)=N1	none (no result: Mdm2-MdmX inh)
N/C(Cc1ccc([N+](=O)[O-])cc1)=N\OC(=O)c1ccc([N+](=O)[O-])cc1	none
CCc1ccc(/C=C2/SC(=S)N(CCCC(=O)Nc3ccccc3C(=O)O)C2=O)cc1	none
N/C(=N\OC(=O)c1ccc2ccccc2c1)c1cccc([N+](=O)[O-])c1	Mdm2-MdmX inh 83 | Mdm2 MdmX conf inactive
COc1ccccc1-c1ccc2c(c1)C(C)(Cc1ccc(Cl)c(Cl)c1)C(=O)N2 (configuration not stated)	none (no result: Mdm2-MdmX inh)
N/C(=N\OC(=O)c1ccc(=O)n(Cc2ccccc2)c1)c1ccccn1	none
N#CC(C#N)=c1ccc2c(c1)N1C(c3ccccc3)=CC(c3ccccc3)C3CCCCC31N=2 (configuration not stated)	Mdm2-MdmX inh 61 | Mdm2 MdmX conf inactive

Source: PubChem
